# Results reported in PubChem BioAssay (NCATS).
# Results filed as inconclusive are left out. Where a call stands in place of a potency, no number is given. Unmarked numbers belong to inactive results. Active and inactive are the calls of the source. Unless noted, calls follow the shape of the dose curve; as a rule, active = well fitted curve in the direction sought with a large enough effect; inconclusive = small, poorly fitted or top-dose-only effect, or another doubt; inactive = no such curve, though single readings can be large; an effect the other way counts as inactive or inconclusive. Where a SMILES comes first, the peptide text is derived from it. Bridges are numbered along the chain shown (N, C = ends). [ ]: non-standard residue; d: D form. hArg = N=C(N)NCCCC[C@H](N)C(=O)O; Mpa = O=C(O)CCS
# Assays:
# [1] = qHTS to identify inhibitors of the type 1 interferon - major histocompatibility complex class I in skeletal muscle: primary screen against the NCATS Pharmaceutical Collection (AID 1347407);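 also: luminescence of HiBiT knocked into endogenous HLA-B as interferon-induced MHC class I level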
# Method in brief: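 A qHTS format is used: 8-point, 1:5 compound series with 46 uM top final concentration, applied alongside 4 ng/ml IFN-beta to HLA-B*08:01-HiBiT knock-in myoblasts. Luminescence is measured after 24 h treatment.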
# [2] = biological target: Protein phosphatase 1D (Homo sapiens) (UniProt O15297); assay: RapidFire Mass Spectrometry qHTS Assay for Modulators of WT P53-Induced Phosphatase 1 (WIP1) (AID 1347424);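 also: amount of dephosphorylated VEPPL-S-QETFS peptide product formed by WIP1; series mostly up to about 63 µM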
# Method in brief: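 10 nM WIP1 + cpd, 1 h RT; + 2 uM VEPPL-pS-QETFS, 5 min RT; stop 0.5% formic acid; labelled product standard 1 uM; RapidFire MS. Buffer 50 mM Tris pH 7.5, 30 mM MgCl2, 1 mM TCEP.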
# [3] = biological target: Protein phosphatase 1D (Homo sapiens) (UniProt O15297); assay: Rhodamine-PBP qHTS Assay for Modulators of WT P53-Induced Phosphatase 1 (WIP1) (AID 1347425)
# Method in brief: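 WIP1 (5 nM final) was preincubated with compound for 1 hour at room temperature. It then dephosphorylated 10 uM VEPPL-pS-QETFS peptide in Tris-HCl pH 7.5 with 30 mM MgCl2. Released Pi was detected by 10 uM Rh-PBP fluorescence (ex 525/em 598 nm) read at 1-min intervals for 11 min, as delta f1 - f0.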
# [4] = Primary qHTS for inhibitors of La Crosse Virus (LACV) - induced cell death in SH-SY5Y cells (AID 1508616);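 also: top concentration of the series differs between compounds; higher means more rescue of cells from virus-induced death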
# Method in brief: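 SH-SY5Y cells (6000/well) plated 24 h, then given compounds by pin transfer and LACV at 0.01 MOI for 6 days at 37C. Viability measured by ATPLite luminescence, normalized to infected DMSO and uninfected DMSO.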
# [5] = biological target: Calcium and integrin-binding protein 1 (Homo sapiens) (UniProt Q99828); assay: Primary qHTS for Identification of Calcium Integrin Binding Protein 1 (CIB1) Competitor (AID 1508620);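 also: GST tagged CIB1 binding a fluorescein labelled alphaIIb integrin peptide tracer; top concentration of the series differs between compounds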
# Method in brief: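 CIB1-GST (1 uM final) and compound incubated 15 min at room temperature before adding FITC-alphaIIb peptide tracer (100 nM final). Competition for binding read by fluorescence polarization (ex 480, em 540) after another 15 min at room temperature.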
# [6] = A High-Content qHTS Against Drug Library for the Identification of Small Molecules that Inhibit DYT1 Early Onset Primary Dystonia-Associated Cell Pathology (AID 1645839; calls by dose curve; also: series mostly up to about 46 µM)
# Method in brief: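 In this high-content image screen, delE TorsinA mislocalization in inducible Flp-In 293 cells is scored as %pathology, with cell count serving as the counterscreen. Compound exposure lasts 48 h under tetracycline induction in reduced-serum medium.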
# [7] = biological target: Cytochrome P450 2D6 (Homo sapiens) (UniProt P10635); assay: Cytochrome P450 family 2 subfamily D member 6 (CYP2D6) small molecule antagonists: luciferase biochemical (cell-free) qHTS assay (AID 1645840; active = well fitted curve in the direction sought with a large enough effect in the repeat runs; an effect the other way counts as inactive or inconclusive; also: nearly all actives have a fitted effect of over 55% in size; also: potency is read from the fitted curve at half-maximal effect; as to activity change, negative = inhibition: series mostly up to about 57 µM)
# Method in brief: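 P450-Glo luminescent screen: recombinant CYP2D6 enzyme–proluciferin substrate mix preincubated with compound 10 min at room temperature, then NADPH regeneration added for 1 h at room temperature. Detection reagent added for 20 min; luciferin light read as relative luminescence units.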
# [8] = biological target: Cytochrome P450 2C9 (Homo sapiens) (UniProt P11712); assay: Cytochrome P450 family 2 subfamily C member 9 (CYP2C9) small molecule antagonists: luciferase biochemical (cell-free) qHTS assay (AID 1645842; active = well fitted curve in the direction sought with a large enough effect in the repeat runs; an effect the other way counts as inactive or inconclusive; also: nearly all actives have a fitted effect of over 55% in size; also: potency is read from the fitted curve at half-maximal effect; as to activity change, negative = inhibition: series mostly up to about 57 µM)
# Method in brief: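 Luminescence, after 20 min with luciferin detection reagent, reflected CYP2C9 turnover during a 1 h NADPH-driven reaction at 37C. Enzyme-substrate mix contained 0.4% bovine serum albumin and was preincubated with compound 10 min at room temperature.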
# [9] = Primary qHTS for small molecule stabilizers of the endoplasmic reticulum resident proteome: Secreted ER Calcium Modulated Protein (SERCaMP) assay (AID 1508630)
# Method in brief: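 GLuc-SERCaMP-expressing SH-SY5Y cells, pretreated 16 h with compound, are challenged with thapsigargin to empty ER calcium stores; after 4 h, coelenterazine is added directly to the medium and luminescence is imaged.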
# Cytochrome P450 2D6 (Homo sapiens), sequence (P10635 whole entry, looked up): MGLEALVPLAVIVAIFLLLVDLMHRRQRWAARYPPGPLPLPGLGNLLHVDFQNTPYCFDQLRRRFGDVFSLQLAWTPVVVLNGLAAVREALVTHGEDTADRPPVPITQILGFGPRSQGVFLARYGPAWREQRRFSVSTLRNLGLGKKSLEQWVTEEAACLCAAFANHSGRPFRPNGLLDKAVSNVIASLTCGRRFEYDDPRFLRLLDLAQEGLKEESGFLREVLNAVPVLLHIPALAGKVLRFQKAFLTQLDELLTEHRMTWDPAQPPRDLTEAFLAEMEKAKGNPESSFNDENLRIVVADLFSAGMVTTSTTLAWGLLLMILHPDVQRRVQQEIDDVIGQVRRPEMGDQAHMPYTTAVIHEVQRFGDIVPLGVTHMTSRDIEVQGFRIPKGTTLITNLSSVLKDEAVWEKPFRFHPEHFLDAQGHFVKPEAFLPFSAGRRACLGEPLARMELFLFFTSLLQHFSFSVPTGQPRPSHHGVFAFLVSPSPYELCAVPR
# Calcium and integrin-binding protein 1 (Homo sapiens), sequence (Q99828 whole entry, looked up): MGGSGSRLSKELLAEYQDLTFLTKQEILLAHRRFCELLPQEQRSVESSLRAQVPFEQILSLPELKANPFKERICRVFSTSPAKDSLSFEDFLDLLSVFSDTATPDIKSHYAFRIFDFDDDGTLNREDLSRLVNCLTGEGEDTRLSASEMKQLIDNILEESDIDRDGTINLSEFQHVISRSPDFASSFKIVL
# Protein phosphatase 1D (Homo sapiens), sequence (O15297 whole entry, looked up): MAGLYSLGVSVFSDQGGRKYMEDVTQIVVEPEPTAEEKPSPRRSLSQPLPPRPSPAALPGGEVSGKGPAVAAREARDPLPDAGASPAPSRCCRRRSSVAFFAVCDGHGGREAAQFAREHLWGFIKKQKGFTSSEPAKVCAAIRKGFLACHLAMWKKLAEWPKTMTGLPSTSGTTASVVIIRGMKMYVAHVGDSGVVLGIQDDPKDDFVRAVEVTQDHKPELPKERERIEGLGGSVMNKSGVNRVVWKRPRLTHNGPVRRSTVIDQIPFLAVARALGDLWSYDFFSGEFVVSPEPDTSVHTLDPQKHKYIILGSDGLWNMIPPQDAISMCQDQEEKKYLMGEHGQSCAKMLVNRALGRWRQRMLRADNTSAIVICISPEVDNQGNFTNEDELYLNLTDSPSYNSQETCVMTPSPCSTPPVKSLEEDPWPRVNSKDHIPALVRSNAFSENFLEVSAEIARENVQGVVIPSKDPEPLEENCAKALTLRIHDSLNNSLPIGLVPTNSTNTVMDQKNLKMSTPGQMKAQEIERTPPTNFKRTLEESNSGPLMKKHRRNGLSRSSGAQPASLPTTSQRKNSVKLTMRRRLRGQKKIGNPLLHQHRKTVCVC
# Cytochrome P450 2C9 (Homo sapiens), sequence (P11712 whole entry, looked up): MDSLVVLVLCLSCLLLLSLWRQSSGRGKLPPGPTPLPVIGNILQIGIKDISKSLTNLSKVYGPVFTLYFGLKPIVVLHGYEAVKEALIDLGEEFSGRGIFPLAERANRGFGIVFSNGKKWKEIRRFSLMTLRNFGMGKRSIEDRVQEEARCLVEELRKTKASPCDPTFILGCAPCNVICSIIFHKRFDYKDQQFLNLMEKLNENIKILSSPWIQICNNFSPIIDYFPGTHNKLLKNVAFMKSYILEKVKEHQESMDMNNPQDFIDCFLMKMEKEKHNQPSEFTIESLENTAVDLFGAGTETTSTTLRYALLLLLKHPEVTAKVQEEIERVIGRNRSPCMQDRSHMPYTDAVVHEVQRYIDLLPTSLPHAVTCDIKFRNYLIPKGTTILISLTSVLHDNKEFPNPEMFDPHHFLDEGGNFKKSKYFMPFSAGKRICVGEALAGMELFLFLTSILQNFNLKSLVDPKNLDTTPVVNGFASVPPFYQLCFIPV
SMILES,outcome [1],outcome [2],outcome [3],outcome [4],outcome [5],Potency [6],Potency [7],Potency [8],outcome [9],"activity change, negative = inhibition [1]","activity change, negative = inhibition [2]","activity change, negative = inhibition [3]",activity change [4],"% pathology change, negative = correction [6]"
CC(C)CCCC(C)CCCC(C)CCCCC(C)CCCC(C)CCCC(C)C (stereo not given),inactive,inactive,inactive,inactive,inactive,inactive,inactive,inactive,,,,,,
O=C(OOC(=O)c1ccccc1)c1ccccc1,inactive,inactive,inactive,inactive,inactive,inactive,inactive,inactive,,,,,,
O=C1c2ccccc2S(=O)(=O)N1CCCCN1CCN(c2ncccn2)CC1,inactive,inactive,inactive,inactive,inactive,inactive,0.871 µM (active),11 µM (active),inactive,,,,,
C=CCN1C[C@H](C(=O)N(CCCN(C)C)C(=O)NCC)C[C@@H]2c3cccc4[nH]cc(c34)C[C@H]21,inactive,inactive,inactive,inactive,inactive,inactive,1.55 µM (active),inactive,,,,,,
O=C(O)c1cc(=O)c2ccccc2o1,inactive,inactive,inactive,inactive,inactive,,inactive,inactive,inactive,,,,,
NS(=O)(=O)c1cc2c(cc1C(F)(F)F)NCNS2(=O)=O,inactive,inactive,inactive,inactive,inactive,inactive,,inactive,inactive,,,,,
COCC(=O)Nc1c(I)c(C(=O)NCC(O)CO)c(I)c(C(=O)N(C)CC(O)CO)c1I (stereo not given),inactive,inactive,inactive,inactive,inactive,inactive,inactive,inactive,,,,,,
OCc1ccc(Cl)cc1Cl,inactive,inactive,inactive,inactive,inactive,inactive,inactive,inactive,,,,,,
NC(N)=NS(=O)(=O)c1ccc(N)cc1,inactive,inactive,inactive,inactive,inactive,inactive,inactive,inactive,inactive,,,,,
O=C(O)CCCc1ccccc1,inactive,inactive,inactive,inactive,inactive,inactive,,inactive,inactive,,,,,
CC(=O)Nc1cccc(O)c1,inactive,inactive,inactive,inactive,inactive,inactive,inactive,inactive,,,,,,
CC(C)=CCC[C@@](C)(O)[C@H]1CC=C(C)CC1,inactive,inactive,inactive,inactive,inactive,inactive,,,,,,,,
Cc1cccc(C)c1NC(=O)CC12CCCN1CCC2,inactive,inactive,inactive,inactive,inactive,inactive,inactive,inactive,inactive,,,,,
CCCCCC(C)N (stereo not given),inactive,inactive,inactive,inactive,inactive,inactive,inactive,inactive,,,,,,
CN[C@@H]1[C@H](O)[C@H](NC)[C@H]2O[C@@]3(O)C(=O)C[C@@H](C)O[C@H]3O[C@@H]2[C@H]1O,inactive,inactive,inactive,inactive,inactive,inactive,,inactive,inactive,,,,,
CCOC(=O)c1cccnc1,inactive,inactive,inactive,inactive,inactive,inactive,inactive,inactive,inactive,,,,,
C[n+]1ccccc1/C=N/O,inactive,inactive,inactive,inactive,inactive,inactive,inactive,inactive,,,,,,
O=C(O)c1ccc(OCCCOc2ccc(C(=O)O)cc2)cc1,inactive,inactive,inactive,inactive,inactive,inactive,12.3 µM (active),inactive,,,,,,
N[C@@H](Cc1ccc(O)cc1)C(=O)O,,,,,inactive,,,,,-1.9% [at 9.18 µM],3.61% [at 12.6 µM],8.22% [at 11.5 µM],20.5% [at 0.858 µM],-10.7% [at 9.22 µM]
Cc1c(Cn2ccnc2)c2ccccc2n1CCC(=O)O,inactive,inactive,inactive,inactive,inactive,inactive,,1.95 µM (active),inactive,,,,,
CC(=O)NCc1c(I)c(NC(C)=O)c(I)c(C(=O)O)c1I,inactive,inactive,inactive,inactive,inactive,inactive,,inactive,inactive,,,,,
C1CCN2C[C@@H]3C[C@@H](CN4CCCC[C@@H]34)[C@H]2C1,inactive,inactive,inactive,inactive,inactive,inactive,,,,,,,,
O=C(/C=C/c1ccc(O)c(O)c1)O[C@@H]1C[C@@](OC(=O)/C=C/c2ccc(O)c(O)c2)(C(=O)O)C[C@@H](O)[C@@H]1O,inactive,inactive,inactive,inactive,inactive,inactive,inactive,inactive,inactive,,,,,
CC(CSC(=O)c1ccccc1)C(=O)N1C[C@@H](Sc2ccccc2)C[C@H]1C(=O)O (stereo not given in full),inactive,inactive,inactive,inactive,inactive,inactive,inactive,inactive,inactive,,,,,
Cc1ccc(S(=O)(=O)NC(=O)NC2CCCCCCC2)cc1,inactive,inactive,inactive,inactive,inactive,inactive,inactive,17.4 µM (active),,,,,,
OCC(O)CS (stereo not given),inactive,inactive,inactive,inactive,inactive,inactive,inactive,inactive,,,,,,
CCCNC(C)C(=O)Nc1c(C)csc1C(=O)OC (stereo not given),inactive,inactive,inactive,inactive,inactive,inactive,,inactive,inactive,,,,,

SMILES,outcome [1],outcome [2],outcome [3],outcome [4],outcome [5],Potency [6],Potency [7],Potency [8],outcome [9],"activity change, negative = inhibition [1]","activity change, negative = inhibition [2]","activity change, negative = inhibition [3]",activity change [4],"% pathology change, negative = correction [6]"
Cc1[nH]c(C)c(Cl)c(=O)c1Cl,inactive,inactive,inactive,inactive,inactive,inactive,inactive,inactive,,,,,,
CC[N+](C)(CC)CCOC(=O)C1c2ccccc2Oc2ccccc21,inactive,inactive,inactive,inactive,inactive,inactive,4.36 µM (active),inactive,,,,,,
COc1ccc(Cc2cnc(N)nc2N)cc1OC,inactive,inactive,inactive,inactive,inactive,inactive,inactive,inactive,,,,,,
O=C(NCC(O)CO)c1c(I)c(C(=O)NCC(O)CO)c(I)c(N(CCO)C(=O)CO)c1I (stereo not given),inactive,inactive,inactive,inactive,inactive,inactive,inactive,inactive,,,,,,
O=C(/C=C/c1ccccc1)OCc1ccccc1,inactive,inactive,inactive,inactive,inactive,inactive,inactive,12.3 µM (active),,,,,,
NS(=O)(=O)c1ccc(C(=O)O)cc1,inactive,inactive,inactive,inactive,inactive,inactive,inactive,inactive,,,,,,
COC(=O)N/N=C/c1c[n+]([O-])c2ccccc2[n+]1[O-],inactive,inactive,inactive,inactive,inactive,inactive,inactive,inactive,,,,,,
NC(=O)CC[C@@H](N)C(=O)O,inactive,inactive,inactive,inactive,inactive,inactive,,inactive,,,,,,
CC(=O)Nc1ccccc1,inactive,inactive,inactive,inactive,inactive,inactive,inactive,inactive,,,,,,
C=CCSCC1Nc2cc(Cl)c(S(N)(=O)=O)cc2S(=O)(=O)N1 (stereo not given),inactive,inactive,inactive,inactive,inactive,inactive,inactive,8.49 µM (active),,,,,,
O=C(O)COC(=O)Cc1ccccc1Nc1c(Cl)cccc1Cl,inactive,inactive,inactive,inactive,inactive,inactive,inactive,17.4 µM (active),,,,,,
CCN[C@H]1CN(CCCOC)S(=O)(=O)c2sc(S(N)(=O)=O)cc21,inactive,inactive,inactive,inactive,inactive,inactive,,inactive,,,,,,
CC(=O)Nc1ccc(C(=O)O)cc1,inactive,inactive,inactive,inactive,inactive,inactive,inactive,inactive,,,,,,
CC1(C)S[C@@H]2[C@H](NC(=O)C(C(=O)O)c3ccccc3)C(=O)N2[C@H]1C(=O)O (stereo not given in full),inactive,inactive,inactive,inactive,inactive,inactive,inactive,inactive,,,,,,
NCC1CCC(C(=O)Oc2ccc(CCC(=O)O)cc2)CC1 (stereo not given),inactive,inactive,inactive,inactive,inactive,inactive,inactive,inactive,,,,,,
C[C@]1(Cn2ccnn2)[C@H](C(=O)O)N2C(=O)C[C@H]2S1(=O)=O,inactive,inactive,inactive,inactive,inactive,inactive,inactive,inactive,,,,,,
CCCCCCCCCCCCCCCCCCO,inactive,inactive,inactive,inactive,inactive,inactive,inactive,inactive,,,,,,
Cc1c(I)c(=O)n(-c2ccccc2)n1C,inactive,inactive,inactive,inactive,inactive,inactive,inactive,inactive,,,,,,
NC(=O)CCCCC1CCSS1 (stereo not given),inactive,inactive,inactive,inactive,inactive,inactive,inactive,inactive,,,,,,
CCN1CC(CCN2CCOCC2)C(c2ccccc2)(c2ccccc2)C1=O (stereo not given),inactive,inactive,inactive,inactive,inactive,inactive,0.436 µM (active),inactive,,,,,,
NC(=O)N[C@@H](CCC(=O)O)C(=O)O,inactive,inactive,inactive,inactive,inactive,inactive,inactive,inactive,,,,,,
CC1(C)S[C@@H]2[C@H](N=CN3CCCCCC3)C(=O)N2[C@H]1C(=O)O,inactive,inactive,inactive,inactive,inactive,inactive,inactive,inactive,,,,,,
NC(=O)[C@@H]1CSSCCC(=O)N[C@@H](CCCCN=C(N)N)C(=O)NCC(=O)N[C@@H](CC(=O)O)C(=O)N[C@@H](Cc2c[nH]c3ccccc23)C(=O)N2CCC[C@H]2C(=O)N1 ([Mpa][hArg]GDWPC-NH2; disulfide 1-7),inactive,inactive,inactive,inactive,inactive,inactive,inactive,inactive,,,,,,
O=C(Cn1ccnc1[N+](=O)[O-])NCCO,inactive,inactive,inactive,inactive,inactive,inactive,inactive,inactive,,,,,,
Cc1ccccc1N=Nc1ccc(N=Nc2c(O)ccc3ccccc23)c(C)c1,inactive,inactive,inactive,inactive,inactive,inactive,,inactive,,,,,,
O=C(CCBr)N1CCN(C(=O)CCBr)CC1,inactive,inactive,inactive,inactive,inactive,inactive,,inactive,,,,,,
